Screening results deposited in PubChem by National Center for Advancing Translational Sciences (NCATS).
Hits are enriched below; roughly 3% of the tested compounds scored in any of these assays.
GCN5L2 inh: blocks human GCN5L2 histone acetyltransferase. Q92830. Potency, µM (doses to about 58.9 µM), for the others: top-dose activity change, negative = inhibition, most hits filed as inhibitors. GCN5L2 HAT assay, ThioGlo1 CoA-SH fluorescence. 0.21% of 390,000 active
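GCN5L2 (20 nM) in 50mM HEPES pH 7.5, 0.1mM EDTA, 0.01% Tween-20 preincubated 15 min with compounds at room temperature. Reaction started with H3(1-25) 75uM, acetyl-CoA 70uM, ThioGlo1 50uM; CoA-thiol fluorescence (Ex340/Em540) read at 0 and 20 min.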
ALOX12 inh: inhibitors of human 12S-lipoxygenase ALOX12. P18054. 1.1% of 580,000 active. purified 12hLO, xylenol orange hydroperoxide absorbance. Potency, µM (series often up to 108 µM), inactives show top-dose activity change, negative = inhibition, actives largely listed as inhibitors
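Hydroperoxide product was detected by ferrous iron/xylenol orange as the 573 to 405 nm absorbance ratio. Arachidonic acid at 40 uM (final) was turned over for 30 min at room temperature by 150 nM human 12hLO, pH 7.0 Hepes buffer, after 15 min compound preincubation.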
VDR inhibitor: vitamin D3 receptor (human) inhibition | VDR-SRC2-3 peptide fluorescence polarization, 2 h | Potency, µM, for inactives: max response, negative = inhibition, most hits filed as inhibitors | 0.93% of 400,000 active | AID 504847
Target sequence (P11473 whole entry, looked up): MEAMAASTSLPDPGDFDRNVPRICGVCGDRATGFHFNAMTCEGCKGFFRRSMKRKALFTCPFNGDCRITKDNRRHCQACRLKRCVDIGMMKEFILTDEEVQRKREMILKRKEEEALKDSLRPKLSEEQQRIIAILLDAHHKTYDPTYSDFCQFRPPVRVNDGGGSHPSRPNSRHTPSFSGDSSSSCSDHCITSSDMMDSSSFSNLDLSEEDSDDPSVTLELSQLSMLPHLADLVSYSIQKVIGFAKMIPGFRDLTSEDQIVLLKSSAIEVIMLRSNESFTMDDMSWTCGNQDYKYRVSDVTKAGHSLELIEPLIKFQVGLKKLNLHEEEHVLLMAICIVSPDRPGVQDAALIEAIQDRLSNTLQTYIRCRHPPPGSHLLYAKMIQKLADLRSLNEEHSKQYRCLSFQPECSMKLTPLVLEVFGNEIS
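VDR–SRC2-3 interaction, FP format. Cmpds 23 nl via pintool, brief spin, 2 h ambient incubation.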
PLK1 PBD inh: PLK1 (human) polo-box domain binding inhibition. P53350. Potency, µM, inactives show max response, negative = inhibition, usual class: inhibitors. Plk1 PBD binding of FITC phosphopeptide, fluorescence polarization. 2.8% of 360,000 active; also: series mostly up to about 57 µM; nearly all actives have a fitted effect of over 65% in size
* marks the source's active call; other numbers are inactive results; i = inactive; u = inconclusive; x = no result shown; ! = not active in a repeat; [ ] = remark or other dose. Calls follow the shape of the dose curve; as a rule, active = well fitted curve in the direction sought with a large enough effect; inconclusive = small, poorly fitted or top-dose-only effect, or another doubt; inactive = no such curve, though single readings can be large; an effect the other way counts as inactive or inconclusive. % is scaled to controls: 0 for no effect and ±100 for the full control effect; potency is read from the fitted curve at half-maximal effect.

SMILES | GCN5L2 inh | ALOX12 inh | VDR inhibitor | PLK1 PBD inh
COc1cccc(C(c2c(C)[nH]n(-c3ccccc3)c2=O)c2c(C)[nH]n(-c3ccccc3)c2=O)c1OC | 0% | -25% | u | 12µM*
COc1ccc(S(=O)(=O)N2CCOCC2)cc1C(=O)N1CCCC1 | -2% | 119% | -19% | 0%
Cc1cc(OCC(=O)Nc2sc3c(c2C(=O)N2CCOCC2)CCCC3)ccc1Cl | x | -3% | x | x
CCOC(=O)C1CCN(Cc2ccc(O)c3ncccc23)CC1 | 1% | u | 4% | 27µM*
COc1ccccc1-c1cc(N2CCOCC2=O)c2cncn2c1 | x | -10%[176 µM] | x | x
CCC(=O)OCOc1ccc(/C=C2/CCC(CN(C)C)C2=O)cc1 (stereo not drawn) | x | 35µM* | 10µM* | 4.7µM*
CSc1cc(-c2ccc(Cl)cc2)c(C(=O)NC(C)C)s1 | 0% | 47% | -24% | 3µM*
Cc1ccc(NC(=O)Nc2nnc(-c3ccccc3)s2)cc1C | x | 15% | x | x
COc1ccc(C(=O)N2CCC(C(NC(=O)c3ccccc3Cl)C(=O)N3CCCCC3)CC2)cc1 (stereo not drawn) | x | 28% | x | x
O=C(c1cc2ccccc2oc1=O)N1CCN(c2cccc(C(F)(F)F)c2)CC1 | x | 180% | x | x
COc1ccc(NS(=O)(=O)c2ccc(N3CCCC3)c(NC(=S)Nc3ccc(SC(F)F)cc3)c2)cc1 | 1% | 25µM* | u | 4.7µM*
O=C(CSc1ccccc1)N1CCCC(Nc2ccccc2)C1 (stereo not drawn) | 3% | 16% | 20µM* | 8.4µM*
Cn1c(SCC(=O)NCc2cccs2)nnc1-c1ccc(O)cc1 | -4% | 8% | u | 24µM*
COc1ccc(-n2c(NC(=O)c3ccco3)c(C#N)c3nc4ccccc4nc32)cc1 | -21% | 0% | -19% | u
COc1cc(C2c3sc(=O)[nH]c3SC3C(=O)N(c4ccc(Br)cc4)C(=O)C32)ccc1O (stereo not drawn) | u | 40µM* | -7% | -20%
Cc1ccc(CNC(=O)CCS(=O)(=O)c2ccc3c(c2)NC(=O)CO3)cc1 | 0% | -12% | -15% | 27µM*
COc1ccccc1/C=C/C=N/NC(=O)CCC1C(=O)NN=C1C (stereo not drawn) | -12% | -13% | -29% | 27µM*
Cc1ccc(NC(=O)CN2C(=O)N/C(=C/c3ccc(C)s3)C2=O)cc1 | -3% | u | -8% | 31%
CSc1ccccc1NC(=O)/C(=C/c1ccco1)c1ccccc1 | x | 50µM* | x | x
C[N+]1(CC2COC(c3ccccc3)(C3CCCCC3)O2)CCCCC1 (stereo not drawn) | 22µM* | u | 1% | x
CS(=O)(=O)c1ccc(NCCc2ccc(S(N)(=O)=O)cc2)c([N+](=O)[O-])c1 | -6% | 11% | -10% | 3%
CC(C)C(=O)N1CCN(c2ccc([N+](=O)[O-])cc2Cl)CC1 | -3% | -24% | -9% | -6%
CN(C)/C=C\C(=O)c1ccc(Br)cc1 | x | 4µM* | x | x
CCC(C)c1ccc(NC(=O)c2ccccc2OC)cc1 (stereo not drawn) | x | 7% | x | x
CC1=C(C(=O)NC2CCCCCC2)C2(CCCCCC2)OC1=O | x | -15% | x | x
SMILES | GCN5L2 inh | ALOX12 inh | VDR inhibitor | PLK1 PBD inh
Cc1cccc(NC(=O)c2sc(-n3nc(C)c(Cl)c3C)nc2C)c1 | x | 7% | x | x
Cc1ccccc1C(=O)N1CCN(c2ccc(NC(=S)NC(=O)c3cccs3)cc2)CC1 | -2% | 35µM* | -3% | -13%
O=C(COc1ccc(-c2nnco2)cc1)c1ccc(F)c(F)c1 | x | -18% | x | x
CC(=O)NS(=O)(=O)c1ccc(NC(=S)Nc2ccccc2)cc1 | -6% | 15% | -9% | -1%
O=C(O)c1ccc(-c2ccccc2Cl)o1 | -5% | 0% | 141µM*! | -10%
Cc1noc(NS(=O)(=O)c2ccc(N/C=C\C(=O)c3ccc(Br)cc3)cc2)c1C | -23% | u | -13% | 27µM*
S=C(NCCCN1CCOCC1)Nc1ccc(-c2nc3ccccc3[nH]2)cc1 | 0% | 0% | -15% | 24µM*
COc1cccc(N2CCN(c3ccc4nnc(CCC(=O)N5CCC(C)CC5)n4n3)CC2)c1 | -16% | 7% | -28% | 24µM*
COC(=O)CCC1CCCNC1 (stereo not drawn) | x | -24% | x | x
Cc1ccc(-n2ncc3c(NCCCc4ccccc4)ncnc32)cc1 | -11% | -24% | 5% | x
O=c1nc(SCc2c(F)cccc2Cl)nc(-c2ccc(Cl)cc2)[nH]1 | 11% | -3% | -3% | 21µM*
COC(=O)C1=C(C)N(c2cccc(OC)c2)C(=O)/C1=C\c1ccco1 | -5% | u | u | 30µM*
NC(c1ccccc1)c1nnc2n1CCN(C(=O)N1CCCC1)C2 (stereo not drawn) | x | 7.9µM* | x | x
CNC(=O)c1ccc(/C=C/C(=O)N(Cc2ccsc2)C2CC2)cc1 | x | 2% | x | x
Cc1sc(/N=C/c2c(O)ccc3ccccc23)c(C#N)c1C | 2% | x | x | x
CCOc1cc(/C=C/C(=O)c2ccc(C)cc2)cc(Br)c1O | x | 40µM* | x | x
CCC(C)OC(=O)COc1ccc2c(=O)c(-c3ccccc3Cl)coc2c1 (stereo not drawn) | x | 37% | x | x
Cc1ccc(C)c(Oc2ccc(CNC(=O)c3nccnc3N)cn2)c1 | x | -2% | x | x
CC(C)CC(=O)Nc1nc(=S)ss1 | -9% | u | u | 17µM*
CCn1c(CNC(=O)COc2ccc(C(C)C)cc2)nnc1SCC(=O)Nc1cc(F)ccc1C | -23% | 22µM* | 6% | 0%
COc1ccc(S(=O)(=O)n2oc(=O)cc2-c2ccccc2)cc1OC | -12% | 14µM* | -21% | u
COc1ccc(NS(=O)(=O)c2ccc(N3CCCC3)c(NC(=S)Nc3cccc(C)c3C)c2)cc1 | -9% | 16µM* | u | 3.8µM*
N#Cc1ccc(/C=N/Nc2ccccc2Cl)cc1 | x | 10µM* | x | x
Cc1cccc(NC(=O)NCc2ccc3c(c2)cc(C)n3C)c1 | -2% | u | -11% | -2%
COc1ccc(F)cc1Nc1cnc2ccc(N(C)C)nn12 | x | -2%[176 µM] | x | x
SMILES | GCN5L2 inh | ALOX12 inh | VDR inhibitor | PLK1 PBD inh
Cc1ccc(C(=O)N2CCSCC2)s1 | x | 14% | x | x
CCCN1CCN(C(=O)CC2CCN(C(=O)c3ccc4nc(-c5ccc(C)cc5)oc4c3)CC2)CC1 | x | -23% | x | x
COc1cccc(NC(=O)Nc2ccccc2SC)c1 | -4% | -5% | -8% | 19µM*
Cc1ccc(OCCN)cc1C | x | 14% | x | x
COc1cccc(NC(=S)NC(Cc2ccccc2)c2ccccc2)c1 (stereo not drawn) | x | 40µM* | x | -2%
CC(=O)NC1(C)CCN(Cc2cccc(-c3ccc4c(ccn4C)c3)c2)C1 (stereo not drawn) | x | 32µM* | x | x
CNc1nc(-c2ccccc2C)nc2ccccc12 | -15% | 40µM* | 45µM* | x
Cc1ccc(C(CNC(=O)c2cccs2)N2CCCCC2)o1 (stereo not drawn) | x | 7% | x | x
CCCN1CCCC12Cc1ccccc1CN([S+](=O)([O-])c1ccccc1)C2 (stereo not drawn) | x | 6%[6.33 µM] | x | x
Cc1ccc(C)c(/C=C/C(=O)c2ccccc(=O)c2O)c1 | -9% | 20µM* | 45µM* | u
Cc1cc(C)n(CCNC(=O)[C@H]2O[C@@H](n3ccc(N)nc3=O)[C@H](O)[C@@H]2O)n1 | x | 50µM* | x | -9%
O=C1CN(c2nc(-c3cccs3)nc3sc4c(c23)CCCC4)CCN1 | -3% | -13% | 16% | 27µM*
CCOC(=O)C1CCN(C(=O)Cc2ccccc2OC)CC1 | 3% | -45% | -2% | -9%
